# According to ChEMBL document CHEMBL4513216, “Probing the Open Global Health Chemical Diversity Library for Multistage-Active Starting Points for Next-Generation Antimalarials” (ACS Infect Dis, 2020):
# About 8,600 (12%) of roughly 69,000 compounds showed an effect of 50% or more. The list comes from a sample in which strong results are over-represented; it also holds similar structures and randomly drawn compounds.
# Test system: Plasmodium berghei
# Test: Screen against P. berghei liver stage (PbLuc), transformed with Luciferase, at 10uM
# Type: functional, HepG2
# Details: tested at 10 uM
row,Compound,INHIBITION [%]
1,CN(C)CCOCc1nnc2n1CCN(CC1CC1)CC2,36.2
2,CCOC(=O)C1CCN(C(=O)CN2CCCC2c2cc(C)no2)CC1 (stereo unspecified),-15.1
3,Cc1noc(C)c1S(=O)(=O)N1CCc2nc(C3CCNCC3)ncc2C1,34
4,O=S1(=O)CCC(CNS(=O)(=O)N2CCc3ccccc3C2)C1 (stereo unspecified),52.2
5,Cc1cc(C)nc(N2CCC(C(=O)Nc3n[nH]c(C(C)C)n3)CC2)n1,24.7
6,CC(O)CN1CCN(Cc2coc(-c3ccc(Cl)cc3)n2)CC1 (stereo unspecified),47.1
7,CSCc1noc(CNC(=O)C2CCN(C3CCCCC3)CC2)n1,53.9
8,CC(=O)N(Cc1ncc(C)o1)C1CCN(CCc2ccncc2)C1 (stereo unspecified),12.7
9,CC(Cn1cc(Br)cn1)C(=O)Nc1ccc(Cl)cn1 (stereo unspecified),56
10,Cc1ccc(C)c(OC2CCN(C(=O)CNc3ccccc3Cl)CC2)c1,83.9
11,CN(CCc1ccccn1)Cc1nccn1Cc1ccccc1,81.2
12,O=C1CC[C@@H](CN(Cc2ccncc2)Cc2nc(CC3CC3)no2)N1,36.6
13,COCC1CN(C(=O)c2ccoc2C)Cc2nccn2C1 (stereo unspecified),35.3
14,COc1ccc2cc(C3CN(C(=O)CN4CCCC4)CCO3)ccc2c1 (stereo unspecified),64.7
15,CC1CCN(CCNC(=O)c2sccc2C2CC2)CC1,81.5
16,CN1CC[C@]2(CN(Cc3nccs3)C[C@H]2c2ccccc2)C1=O,-2.41
17,O=C(c1cccc(Cl)c1)N1CC[C@H]2[C@H]1CCN2CC1CC1,64.9
18,COCCN1C[C@@H]2[C@@H](OC)CCN(S(=O)(=O)c3cccnc3)[C@@H]2C1,31.1
19,Cc1cc(C(=O)NC2CCc3c(ccc(=O)n3CC(C)C)C2)no1 (stereo unspecified),2.7
20,Cc1ccc(C(=O)N2CCCC(CNS(C)(=O)=O)C2)o1 (stereo unspecified),26.4
21,COCCN1CCN(Cc2cnc(C)nc2)CC1,-9.32
22,COC(=O)NCC(=O)N1CCc2cc(Cl)cc(Cl)c2C1,-10.9
23,CC(C)CNS(=O)(=O)c1ccc(C(=O)N(C)CCc2cn[nH]c2)cc1,-12.4

row,Compound,INHIBITION [%]
1,CN(C)c1cc(CNC(=O)c2ccccc2Cl)ccn1,-7.35
2,CC(=O)N1CCN(C(=O)NCc2ccc(Cl)s2)CC1,42
3,Cc1cc(N2CCOC(c3ccccn3)C2)nc(N)n1 (stereo unspecified),2.6925
4,O=C(O)C1(O)CCN(c2ccnc3c(C(F)(F)F)cccc23)CC1,-48.4
5,COc1ccc(OC)c2c(C)cc(N(C)CCCO)nc12,51.1
6,COc1ccc(F)cc1C(C)NC(=O)NCCCn1cncn1 (stereo unspecified),11.9
7,COc1ccc(OCCN2CCC(c3ccnn3CCO)CC2)cc1,11.4
8,NC(=O)c1c(-c2ccc(Cl)cc2Cl)csc1NC(=O)CCC(=O)O,44.9
9,O=C(NC(c1ccccc1)c1cccnc1)C1CC1 (stereo unspecified),25.8
10,O=C(COC1CCCC1)NCCc1nc(-c2ccccn2)cs1,30.8
11,COc1ccc(CN(Cc2ccsc2)CC2CCCO2)cn1 (stereo unspecified),61.6
12,Fc1cnc(N2C[C@@H]3COC[C@]3(COc3ccccn3)C2)nc1,43.1
13,CC(O)CNC(=O)CCc1nc2ncccc2[nH]1 (stereo unspecified),26.6
14,CC(C)c1nnc(NC(=O)N(C)Cc2ccc(C(N)=O)cc2)s1,22.5
15,CNc1cncc(C2CCCN2S(=O)(=O)c2ccc(F)cc2)n1 (stereo unspecified),35.2
16,Cc1ccc2nccc(C(=O)N3CCOC(CCN(C)C)C3)c2c1 (stereo unspecified),43.9
17,CCOc1cc(NC(=O)C2CC(=O)N(c3cccc(OC)c3)C2)ncn1 (stereo unspecified),45.7
18,COc1cccc(Cn2c(C3CCNCC3)cc3cccnc32)c1,10.82
19,CN(CCSc1nncn1C(C)(C)C)c1ccccc1,-9.8
20,NS(=O)(=O)CCCNC(=O)C1(c2cccc(Cl)c2)CC1,11.8
21,CC(C)N1CCOC(c2cc(CCO)[nH]n2)C1 (stereo unspecified),29.21
22,CCc1ccc(C(=O)N2CCCCC2Cn2cccn2)o1 (stereo unspecified),-2.35
23,CC(C)Cc1nc(CN2CCOC(Cn3cncn3)C2)no1 (stereo unspecified),15.3

row,Compound,INHIBITION [%]
1,CNC(=O)CN1CCC(CN(C)CCSc2ccccc2)CC1,-70.7
2,CN1CC2(CNCCN(C(=O)Nc3ccccc3)C2)CC1=O (stereo unspecified),-36.8
3,CN(CC(=O)NCC1CCCCC1)S(=O)(=O)c1cccnc1,-7.93
4,CCN(CC)c1ccc2ccc(C(=O)N(CCOC)CCOC)cn12,46.7
5,Cc1noc(C(C)C)c1C(=O)NCCN1CCCCCC1=O,11.6
6,CCN(CC)C(=O)CN(C)Cc1nc2c(cnn2C)c(=O)[nH]1,37.2
7,CC(C)C(CNC(=O)NCc1cc[nH]n1)N1CCOCC1 (stereo unspecified),-1.6
8,CC1(c2ncc(CN3CCOCC3)cn2)CCCCO1 (stereo unspecified),18.04
9,CC(C)CCn1ccc(NC(=O)N2CCCC2C(C)(C)O)n1 (stereo unspecified),29.9
10,Cc1cc(CN(C)CC2CCCN(CCc3ccc(Cl)cc3)C2)[nH]n1 (stereo unspecified),86.6
11,CC(C)(C)c1nc(CN2CCN(C(=O)c3cnccn3)CC2)cs1,20.8
12,c1cncc(CNc2cncc(C3CCCN3)n2)c1 (stereo unspecified),6.26
13,Cc1cc(CN(Cc2ccccc2)C2CC2)on1,33.7
14,Cc1nnsc1C(=O)NCc1nn(C2CCCC2)c2c1CCCC2,49.4
15,CCc1nc(CN(C(C)=O)C2CCN(Cc3ccccc3F)C2)no1 (stereo unspecified),-11.4
16,CSCCC(NC(=O)c1ccc2ccccc2n1)C(=O)N(C)C (stereo unspecified),60.8
17,O=C(CCC1CCN(C2CCSCC2)CC1)NCC1CCCO1 (stereo unspecified),42.1
18,O=C(Cc1ccsc1)N1CCCCC1c1ccn2ccnc2n1 (stereo unspecified),47.1
19,COc1cccc2c1OCC(CNc1cc(N)nc(SC)n1)C2 (stereo unspecified),1.94
20,O=C(Cc1ccccc1)N1CCC2(CC(=O)N(c3cccc(F)c3)C2)C1 (stereo unspecified),5.65
21,CN(CCn1ccc2ccccc21)C(=O)CS(C)(=O)=O,34.1
22,O=C(NCCCn1cncn1)c1ccc(-c2ccccc2)[nH]c1=O,-12.9
23,CCN(Cc1cccc(-c2ccncc2)c1)S(N)(=O)=O,11.7

row,Compound,INHIBITION [%]
1,Cc1cccc2[nH]c(C3CCCN3Cc3ccc(CO)o3)nc12 (stereo unspecified),-59.5
2,CO[C@H]1CN(Cc2c(C)ccc3ncccc23)CC[C@H]1N,-69.3
3,Cc1nnc(NC(=O)CN(C)C2CCCN(c3cccnn3)C2)s1 (stereo unspecified),12.7
4,CC(NC(=O)OC(C)(C)C)c1nnc(S(=O)(=O)Cc2ccccc2Cl)o1 (stereo unspecified),21.5
5,Cc1nc(C2CCCN2C(=O)c2ccc(F)cc2)ncc1C(N)=O (stereo unspecified),55.6
6,O=C(c1cccnc1)N1CCC2(CCN(C(=O)c3ccco3)CC2)C1,59.3
7,Cn1cc(CN2CCc3c(COCC4CC4)cncc3C2)cn1,7.15
8,Cc1nc(CN(C)C(=O)c2cccc(CC3CCNCC3)c2)no1,34
9,Cc1cc(S(=O)(=O)NC(=O)CCc2cccnc2)c(C)s1,32
10,N#Cc1cccc(CN2C[C@H](OCC3CCOCC3)[C@H]3COC[C@H]32)c1,19.5
11,CC(C)c1nc2n(n1)CC(NCc1nnc(C(C)C)o1)CC2 (stereo unspecified),18.9
12,CCOc1cccc(C(C)NCc2ccc(OC)c(OC)c2OC)c1 (stereo unspecified),38.5
13,Cc1nccn1-c1ccc(N2CCC(NC(C)CC(C)C)CC2)cc1 (stereo unspecified),38.5
14,Cn1ccc(CN2CCC(COC3CCCC3)CC2)cc1=O,58
15,Cc1nn(C)c(Cl)c1C1CCCN1c1ncnc2sccc12 (stereo unspecified),42.6
16,CC(C)N(C)Cc1ncn2c1CN(S(=O)(=O)c1cccs1)CCC2,38.5
17,Cc1ccccc1C(=O)CN1C(=O)c2ccccc2CS1(=O)=O,10.1
18,CN(C)C(=O)c1cn[nH]c1C1CCCN1Cc1nccn1C (stereo unspecified),55.8
19,CN(C)C(=O)[C@@H]1C[C@@H]2CCN(Cc3nccs3)C[C@@H]2O1,19.9
20,CCc1nc(CN2CCCN(c3nn4cc(C)nc4s3)CC2)no1,85.2
21,Cc1nc(CN2Cc3nccn3CC(CN3CCCC3)C2)cs1 (stereo unspecified),-29.3
22,CCOCCNc1nc(-c2ccncc2)nc2c1CCNCC2,-86.4
23,O=C(Nc1ccccc1F)c1nn(C2CCS(=O)(=O)C2)c2c1CCCC2 (stereo unspecified),85.5

row,Compound,INHIBITION [%]
1,c1cc(CN2CCC3(CC2)COC(COCC2CC2)C3)cs1 (stereo unspecified),19.8
2,Cc1cccc(CN2CCC(c3nnsc3S(C)(=O)=O)CC2)n1,30.8
3,CC(C)c1nc2cc(NC(=O)c3n[nH]c4c3CCC4)ccc2n1C,62.2
4,O=c1ccn([C@H]2CCN(Cc3ncc[nH]3)CC[C@@H]2O)c(=O)[nH]1,24.4
5,CN(c1ccccc1)c1ccc(CC2CCCN(CCO)C2)nn1 (stereo unspecified),16.5
6,CS(=O)(=O)N1CCCC12CCN(Cc1nccs1)CC2,28.2
7,CNC(=O)CN1CC[C@H]2CN(C(=O)c3ccoc3)C[C@H]2C1,15.4
8,O=C(c1ccncc1F)N1CCCC1c1nc(-c2ccccc2)n[nH]1 (stereo unspecified),16.8
9,CCOCC1CN(Cc2ccccn2)Cc2nn(CC3CC3)cc21 (stereo unspecified),-2.17
10,CN1CCCC(c2cccc(-c3cccc(C(F)(F)F)c3)n2)C1 (stereo unspecified),45.2
11,O=C(c1ccon1)N1CCCCC1c1nc2cc(F)ccc2[nH]1 (stereo unspecified),62.9
12,CSC(C)CCN(Cc1ccccn1)Cc1sccc1C (stereo unspecified),62.9
13,C=C(C)COc1ccc(C(CC(=O)OC)c2oc(C)cc(=O)c2O)cc1 (stereo unspecified),-24.7
14,Cc1ccc(CS(=O)(=O)CC(=O)NCCCOC(C)C)cc1,15.6
15,CCc1cnc(CN(C)C(C)C(=O)N2CCc3ccccc3C2)s1 (stereo unspecified),62
16,CN1CCO[C@@H]2CN(S(=O)(=O)c3cccs3)CC[C@@H]2C1,28.5
17,CCS(=O)(=O)NCc1nc(C)cc(N2CCCC2)n1,25.1
18,COCC(=O)N1CCC2(CC(=O)N(c3cccc(F)c3)C2)C1 (stereo unspecified),63.1
19,CSCC[C@H](N)C(=O)N1CC(Oc2ccccc2C)C1,-13.5
